Test results published in PubChem BioAssay.
The source made the active and inactive calls. How the calls were made is not given here.

Tested on: Aerobactin synthetase IucA (Klebsiella pneumoniae hvKP1)
Test: Biochemical IucA enzyme inhibition primary screen of the Spectrum library (AID 1346200);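 further: 100% = wells without compound and 0% = wells lacking enzyme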
Settings: malachite green pyrophosphate, A620, at 8 µM, active compounds read low

Row | SMILES | activity remaining
1 | NC(C(=O)O)C(O)C(=O)O (stereo not given) | 97.5% (inactive)
2 | Cn1cc[nH]c1=S | 99.8% (inactive)
3 | O=c1c(-c2ccccc2)coc2cc(O)cc(O)c12 | 109% (inactive)
4 | NC1(C(=O)O)CCCC1 | 117% (inactive)
5 | COc1ccc(OC)c(C(O)CNC(=O)CN)c1 (stereo not given) | 99.4% (inactive)
6 | CN1CCC(=C2c3ccccc3Sc3ccccc32)CC1 | 119% (inactive)
7 | NC(=O)c1cccnc1 | 109% (inactive)
8 | COc1ccc(-c2coc3c(OC)c(OC)cc(O)c3c2=O)cc1 | 105% (inactive)
9 | COc1ccc(/C=C/C(=O)c2cc(O)ccc2O)cc1 | 87.4% (inactive)
10 | CC[C@H](/C=C/C(C)C1CCC2C3CCC4=CC(=O)CC[C@]4(C)C3CC[C@]12C)C(C)C (stereo not given in full) | 101% (inactive)
11 | C/C=C/c1ccc(OC)cc1 | 98.6% (inactive)
12 | NS(=O)(=O)c1cc2c(cc1Cl)NC(C(Cl)Cl)NS2(=O)=O (stereo not given) | 108% (inactive)
13 | CCCC1O[C@@H]2CC3C4CCC5=CC(=O)C=CC5(C)C4[C@@H](O)CC3(C)[C@]2(C(=O)CO)O1 (stereo not given in full) | 115% (inactive)
14 | CC(=O)OC(C)(C)[C@@H]1Cc2cc3ccc(=O)oc3cc2O1 | 95.5% (inactive)
15 | C[N+]12CCC(CC1)C(OC(=O)C(O)(c1ccccc1)c1ccccc1)C2 (stereo not given) | 111% (inactive)
16 | COc1cc2c(cc1OC)-c1c(oc3cc(O)cc(O)c3c1=O)CO2 | 90.7% (inactive)
17 | CC(=O)O[C@H]1CC[C@@]2(C)C(=CC(=O)C3C4CCC(C(C)CCCC(C)C)[C@@]4(C)CCC32)C1 (stereo not given in full) | 123% (inactive)
18 | COc1cc(/C=C/C(=O)/C=C(O)/C=C/c2ccc(O)c(OC)c2)ccc1O | 103% (inactive)
19 | CC(=O)O[C@H]1CC[C@@]2(C)C(=CCC3C2CC[C@@]2(C)C3CC[C@@H]2C(C)CCCC(C)C)C1 (stereo not given in full) | 124% (inactive)
20 | COC(=O)C1=CO[C@@H](O[C@@H]2O[C@H](CO)[C@@H](O)[C@H](O)[C@H]2O)[C@H]2C1C(=O)C[C@@H]2C (stereo not given in full) | 112% (inactive)

Row | SMILES | activity remaining
21 | CC1=C(/C=C/C(C)=C/C=C/C(C)=C/C=C/C=C(C)/C=C/C=C(C)/C=C/C2=C(C)CCCC2(C)C)C(C)(C)CCC1 | 123% (inactive)
22 | CC(=O)NO | 103% (inactive)
23 | O=C(O)c1ccccc1O | 121% (inactive)
24 | Cc1c(C(N)=O)cc([N+](=O)[O-])cc1[N+](=O)[O-] | 106% (inactive)
25 | N[C@@H]1[C@@H](O[C@@H]2O[C@H](C(=O)O)[C@@H](O)[C@H](O)[C@H]2O)[C@@H](O)[C@@H](CO)O[C@@H]1O | 100% (inactive)
26 | COc1cc(C(=O)NCc2ccc(OCCN(C)C)cc2)cc(OC)c1OC | 114% (inactive)
27 | C[n+]1cccc(C(=O)[O-])c1 | 92.7% (inactive)
28 | N[C@@H](C(=O)O)[C@@H](O)[C@H](O)[C@H](O)CO | 120% (inactive)
29 | CC(=O)C1CCC2C3CC(=O)C4=CC(=O)CCC4(C)C3CCC12C (stereo not given) | 98.9% (inactive)
30 | Cn1nnnc1SCC1=C(C(=O)O)N2C(=O)C(NC(=O)C(O)c3ccccc3)C2SC1 (stereo not given) | 121% (inactive)
31 | N[C@H](C(=O)O)[C@@H]1CC(Cl)=NO1 | 112% (inactive)
32 | CC1(C)CC2C1CC[C@]1(C)CCC3C(C(=O)O)CC(=O)O[C@@]32C1 (stereo not given in full) | 92.5% (inactive)
33 | CCCCCC(C)N (stereo not given) | 111% (inactive)
34 | CC1(C)O[C@@H]2CC3C4CCC5=CC(=O)CCC5(C)C4(F)C(O)CC3(C)[C@]2(C(=O)CCl)O1 (stereo not given in full) | 93.6% (inactive)
35 | CC(C)=CCC/C(C)=C/CC/C(C)=C/CC/C(C)=C/CC/C(C)=C/CC/C(C)=C/CC/C(C)=C/CC/C(C)=C/CC/C(C)=C/CO | 105% (inactive)
36 | COc1cc2c(cc1O)[C@@H](Cc1ccc(O)cc1)[N+](C)(C)CC2 | 75.4% (inactive)
37 | O=C(O)c1ccccc1C(=O)Nc1ccc(S(=O)(=O)Nc2nccs2)cc1 | 98.2% (inactive)
38 | CC1=C(C(=O)O)N2C(=O)[C@@H](NC(=O)C(N)c3ccc(O)cc3)[C@H]2SC1 (stereo not given in full) | 103% (inactive)
39 | C=C[C@H]1CN2CC[C@H]1C[C@@H]2[C@H](O)c1ccnc2ccc(OC)cc12 | 112% (inactive)
40 | CC(=O)Oc1c(-c2ccccc2)oc2c(CC=C(C)C)c3c(c(OC(C)=O)c2c1=O)C=CC(C)(C)O3 | 98.4% (inactive)
